Screen size: about 410,000 compounds; about 3,100 (0.76%) were called active. Calls come from the whole dose curve; as a rule, active = well fitted cell-killing curve with a large enough effect; inactive = no such curve, though single readings can be large or run the other way. For the sample, actives were picked, then their nearest neighbours and some compounds at random.
Assay: qHTS for Inhibitors of TGF-b: Cytotox Counterscreen
Conditions: HepG2 CAGA-GFP viability, ATP luminescence, 18 h; series mostly up to 46.1 µM; activity change, negative = cytotoxicity: at the top concentration
Procedure, shortened: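 CellTiter-Glo luminescence gave cytotoxicity after 18 hours at 37 degrees C. The cells were HepG2 CAGA-GFP in 1% FBS DMEM, stimulated with 500 pg/mL TGF-beta after compound addition. %Activity was normalised to no-cell wells (complete cell-killing) and DMSO (no toxicity), and curves were fitted and classified.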
Potency is the fitted concentration of half-maximal effect.

Row | Compound | activity change, negative = cytotoxicity | Potency
1 | O=C(Nc1ccc(Cl)cc1)c1cnn2c1NC(=C1CC1)C=C2C(F)F | 8.6% (inactive) | –
2 | O=C(C[C@H]1C/C=C\C[C@@H](NC(=O)OCC2c3ccccc3-c3ccccc32)C(=O)O[C@@H](c2ccccc2)CNC1=O)N[C@H](CO)Cc1ccccc1 | – | 12.6 µM (active)
3 | COc1ccc(-c2nn(CC(=O)Nc3ccccc3F)c3c2cnc2ccc(F)cc23)cc1 | 0.4% (inactive) | –
4 | CCC(=O)N1CCc2cc(CNC(=O)Nc3ccccc3Cl)ccc21 | -8.04% (inactive) | –
5 | COc1ccc(/C=C/c2ccnc3ccccc23)cc1OC | -19.3% (inactive) | –
6 | CCOc1ccc(N(Cc2ccccc2)C(=O)c2nc(S(C)(=O)=O)ncc2Cl)cc1 | – | 3.55 µM (active)
7 | COc1ccc(-c2cn3c(n2)sc2cc(C(=O)Nc4ccccc4F)ccc23)cc1 | -25.4% (inactive) | –
8 | Cc1ccc(S(=O)(=O)/N=C2\C=C(NS(=O)(=O)c3ccc(C)cc3)C(=O)c3ccccc32)cc1 | -112% (inactive) | –
9 | Cc1cc(O)ccc1-c1cc(C(=O)NCc2cc(C(F)(F)F)cc(C(F)(F)F)c2)[nH]n1 | – | 12.6 µM (active)
10 | c1ccc2c(CCN3CCNC[C@H]3Cc3cccc4ccccc34)cccc2c1 | – | 12.6 µM (active)
11 | Cc1ccc(OCCn2c(CNc3ccccc3C)nc3ccccc32)cc1 | -44.5% (inactive) | –
12 | Nc1ccc(Nc2ccccc2)cc1 | – | 12.6 µM (active)
13 | C=C1C=C(C(F)F)n2ncc(C(=O)NCCc3ccccc3OC)c2N1 | 9.57% (inactive) | –
14 | Cc1cc(F)ccc1NS(=O)(=O)c1ccc(-n2cccn2)cc1 | -13.1% (inactive) | –
15 | CCc1ccc(NC(=O)C2CCCN2S(=O)(=O)c2ccc3nc(-c4ccccc4)[nH]c3c2)cc1 (stereo not drawn) | -33.6% (inactive) | –
16 | Cc1cc(C)c(NC(=O)CN2C(=O)c3cccnc3Oc3ccc(Cl)cc32)c(C)c1 | 4.94% (inactive) | –
17 | CCOc1ccccc1CNC(=O)c1ccc2c(c1)nc1n2CCC(C)C1 (stereo not drawn) | 0.917% (inactive) | –
18 | COc1ccc(-c2c(C#Cc3ccccc3)c3ccccc3n2C)cc1 | 0.571% (inactive) | –
19 | Cc1ccc(C)c2sc(NC(=O)c3ccc(S(=O)(=O)N4CCCC4)cc3)nc12 | -17.3% (inactive) | –
20 | O=C1CN(Cc2ccccc2)S(=O)(=O)c2ccccc21 | -3% (inactive) | –
21 | O=C(CSc1nc2nccnc2c(=O)n1CCc1c[nH]c2ccccc12)Nc1ccccc1F | -24.6% (inactive) | –
22 | COC(=O)Nc1ncc(CN2C(=O)c3ccccc3C2=O)s1 | 11% (inactive) | –
23 | CC1=C(C(=O)OCC2CCCCC2)C(c2c(F)cccc2Cl)CC(=O)N1 (stereo not drawn) | 1.73% (inactive) | –

— PubChem BioAssay AID588856 (National Center for Advancing Translational Sciences (NCATS), 2011)
